The record followed here is ChEMBL document CHEMBL4513216, “Probing the Open Global Health Chemical Diversity Library for Multistage-Active Starting Points for Next-Generation Antimalarials” (ACS Infect Dis, 2020).

The structures appear in SMILES notation. Among all 69,000 compounds or so, about 8,600 (12%) showed an effect of 50% or more. For the sample, strong results were picked, then their nearest neighbours and some compounds at random.

This test has as its system Plasmodium berghei. In words: Screen against P. berghei liver stage (PbLuc), transformed with Luciferase, at 10uM. Conditions: tested at 10 uM. The test is classed as functional, HepG2.
Turning to `COCCN1CCCC2(CCN(c3nc(C)nc4ccsc34)C2)C1=O` (centres undefined), the INHIBITION came out at 41.8%.

Consider `CCN(C)c1ncnc2c1CCN(Cc1ccc(F)cc1)CC2`, for which the INHIBITION is recorded as 22.5%.

As for `CN(C)CC(=O)N1Cc2nnn(C)c2C(COCc2ccccn2)C1` (centres undefined), the INHIBITION stood at -27.9%.

Consider `CCn1cnnc1CNC(=O)c1cc(F)ccc1OC`, for which the INHIBITION is listed as 29.7%.

For the molecule `Cc1ccc(-n2cc(CN3CCN(C)[C@@H]4CS(=O)(=O)C[C@@H]43)cn2)cc1`, the INHIBITION was 29.1%.

As to `CN(CCc1ccccn1)C(=O)CCC1CCCN(c2ncccn2)C1` (centres undefined), the INHIBITION came to 16.1%.

Take `CC(=O)N1CCCC1CCc1ccnc(-c2cncnc2)c1` (centres undefined): the INHIBITION is given as 27.45%.

`Cc1cc(F)ccc1-c1cc(NCCO)nc2[nH]ccc12`: the INHIBITION was -13.1%.

In the case of `CCc1nnc(C2Cc3ccccc3CN2Cc2cc(C)no2)o1` (centres undefined), the INHIBITION amounted to 58.1%.

On to `O=C(c1cnccn1)N1CCCC(Cc2cccc3ncccc23)C1` (centres undefined), for which the INHIBITION worked out at 70.8%.

Regarding `CCc1nnc2n1CCN(Cc1cc(Cl)c3c(c1)OCCO3)C2`, the INHIBITION is reported as 10.235%.

On to `c1cc(C2CCN(Cc3ccc4c(c3)OCO4)CC2)ccn1`, for which the INHIBITION is 19.4%.

For `Nc1no[n+]([O-])c1C(=O)NCc1cccnc1`, the INHIBITION is 42.8%.

`Cc1nc(-c2ccc(F)c(F)c2)cc(C2CCNCC2)n1`: the INHIBITION was -2.09%.

Regarding `CCCc1nnc(NC(=O)N2CCCC(NC(C)=O)C2)s1` (centres undefined), the INHIBITION came to 17%.

Regarding `CN1C[C@H](COCC2CC2)[C@H]2CCN(Cc3ccco3)CC[C@H]2C1=O`, the INHIBITION stood at 33.4%.

As to `CCCC1c2cccn2CCN1C(=O)Cn1cnc2sc(C)cc2c1=O` (centres undefined), the INHIBITION is 11.35%.

Consider `CC1CN(C)CCN1C(=O)Nc1nc(-c2ccco2)cs1` (centres undefined), for which the INHIBITION is on record as 14%.

Regarding `Oc1cc(C2CCCN(Cc3cccs3)C2)nc(-c2ccccn2)n1` (centres undefined), the INHIBITION came out at 81.5%.

For `Cc1noc(C(C)C)c1C(=O)NCc1ccc(N(C)C)c(F)c1`, the INHIBITION is 29.2%.

Regarding `O=C(CCc1nc(C2CC2)no1)c1ccc2c(c1)OCCO2`, the INHIBITION is -5.22%.

With `COCCN1CCc2c(CNC(=O)c3nccn3C)cncc2C1`, the INHIBITION was 43.9%.

`Cc1cccc(C(=O)NCc2ccccc2)n1`: the INHIBITION is listed as 21%.

With `Cc1cc(NCCO)nc(-c2ccccc2O)n1`, the INHIBITION was -16%.

With `COCCC(=O)N1CCC2(CN(Cc3ccc(OC)c(F)c3)C2)C1`, the INHIBITION is listed as -44.8%.

On to `OC(COCc1ccco1)CN1CCc2c(ncn2C2CC2)C1` (centres undefined), for which the INHIBITION is given as -58.7%.

Turning to `O=C1CCCC2=Nc3nonc3NC(c3ccc(Cl)cc3Cl)C12` (centres undefined), the INHIBITION is listed as 57.8%.

With `Cc1nc(CN(C)C)cc(N2CCCC(COc3ccc(F)cc3)C2)n1` (centres undefined), the INHIBITION is 79.5%.

Regarding `CCC1(O)CCCN(c2ncnc3c2c(C)nn3C)C1` (centres undefined), the INHIBITION was 13.7%.

In the case of `O=C(c1ccnc(-n2cnnc2)c1)N1CCCC2(CCOC2)C1` (centres undefined), the INHIBITION is reported as 39.4%.

As to `CC(C)N(C)Cc1cnc2n1CCN(C(=O)Cc1cccs1)C2C` (centres undefined), the INHIBITION was found to be -18.5%.

Turning to `Cc1nc(-c2cc(Cl)cc3c2OC(CN)C3)c[nH]1` (centres undefined), the INHIBITION is on record as 68.3%.

As to `CCOC(C)C(=O)Nc1ccc(Sc2nncn2C)c(Cl)c1` (centres undefined), the INHIBITION is 64.4%.

As for `COc1ccccc1CCNC(=O)N1CCC(n2cncn2)CC1`, the INHIBITION is 16.9%.

For the molecule `Cc1nn(C)c2nc(NC3CCNCC3)sc12`, the INHIBITION was 10.7%.

On to `O=C1CC2(CCSC2)C(=O)N1Cc1ncc(-c2cccc(F)c2)o1` (centres undefined), for which the INHIBITION was determined as -26.8%.

Regarding `Clc1ccc2[nH]c3c(c2c1)CCCC3c1nn[nH]n1` (centres undefined), the INHIBITION came out at 30.2%.

Consider `NC(=O)CC1CCCN(C(=O)NCC2(c3cccs3)CCCC2)C1` (centres undefined), for which the INHIBITION is -9.51%.

As to `CCc1cc(CNC(=O)N2CCC(Cc3cnn(C)c3)C2)on1` (centres undefined), the INHIBITION was 3.1%.

For the molecule `Cc1cnc(CN2CCN(C(C)c3nc(C4CC4)no3)CC2)cn1` (centres undefined), the INHIBITION is on record as 24.7%.

Take `CN1CC(C(=O)NCCc2ccc3c(c2)OCO3)CC1=O` (centres undefined): the INHIBITION was determined as 20%.

For `Cc1noc(C)c1CNC(=O)Nc1ccc(N2CCSCC2)cc1`, the INHIBITION is 7.93%.

For the molecule `CCc1nccn1C1CCCN(C(=O)c2ccc3c(c2)OCCO3)C1` (centres undefined), the INHIBITION amounted to 52.5%.

In the case of `CCNC(=O)N1CCC(c2ccccc2)C1` (centres undefined), the INHIBITION is -31%.

`Cc1c(NC(=O)c2ncn[nH]2)cccc1C(=O)NC(C)(C)C`: the INHIBITION stood at 59.5%.

With `Cc1nc(-c2ccoc2)n(CC(=O)NCC(C)C)c1C`, the INHIBITION is -8.28%.

With `CC(Cn1cccn1)NCc1nc(-c2ccsc2)no1` (centres undefined), the INHIBITION is reported as 1.78%.

Take `Cc1cnc2[nH]c(C(F)(F)F)c(CN3CCSCC3)c2c1`: the INHIBITION was 21.1%.

Take `O=S(=O)(CC1CCOCC1)NCc1ncc(-c2ccccc2)o1`: the INHIBITION is 40.6%.

Turning to `Cc1nn(C)c(Cl)c1C1CCCN1Cc1cccc(C(N)=O)c1` (centres undefined), the INHIBITION turned out to be 11.2%.

Turning to `Cc1ccccc1C1CCN(CCn2cc(-c3nccn3C)nn2)C1` (centres undefined), the INHIBITION was 28%.

Turning to `CCN(CC)C1COc2c(cc(Br)c(C)c2C)C1=O` (centres undefined), the INHIBITION turned out to be 47.1%.

As for `N#Cc1cc2c(nc1SCc1cc(O)nc(O)n1)CCCC2`, the INHIBITION turned out to be 32.3%.

Consider `Cc1cn2c(n1)C(CNCc1cccc3c1OCO3)CCC2` (centres undefined), for which the INHIBITION worked out at 62%.
